PMC4336329 (PLoS ONE, 2015)
About 14,000 (4.5%) of roughly 310,000 compounds showed an effect of 50% or more. The effect is printed as a negative number. For the sample, strong results were picked, then their nearest neighbours and some compounds at random.

Target: human ether-à-go-go-related gene (hERG) potassium channel (human, UniProt Q12809)
Test: primary screen, population patch clamp on CHO cells stably expressing hERG; higher = less effect of the substance
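Also: peak tail current of the secondary pulse compared with the same well before compound.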

Sequence of human ether-à-go-go-related gene (hERG) potassium channel (Q12809 whole entry, looked up): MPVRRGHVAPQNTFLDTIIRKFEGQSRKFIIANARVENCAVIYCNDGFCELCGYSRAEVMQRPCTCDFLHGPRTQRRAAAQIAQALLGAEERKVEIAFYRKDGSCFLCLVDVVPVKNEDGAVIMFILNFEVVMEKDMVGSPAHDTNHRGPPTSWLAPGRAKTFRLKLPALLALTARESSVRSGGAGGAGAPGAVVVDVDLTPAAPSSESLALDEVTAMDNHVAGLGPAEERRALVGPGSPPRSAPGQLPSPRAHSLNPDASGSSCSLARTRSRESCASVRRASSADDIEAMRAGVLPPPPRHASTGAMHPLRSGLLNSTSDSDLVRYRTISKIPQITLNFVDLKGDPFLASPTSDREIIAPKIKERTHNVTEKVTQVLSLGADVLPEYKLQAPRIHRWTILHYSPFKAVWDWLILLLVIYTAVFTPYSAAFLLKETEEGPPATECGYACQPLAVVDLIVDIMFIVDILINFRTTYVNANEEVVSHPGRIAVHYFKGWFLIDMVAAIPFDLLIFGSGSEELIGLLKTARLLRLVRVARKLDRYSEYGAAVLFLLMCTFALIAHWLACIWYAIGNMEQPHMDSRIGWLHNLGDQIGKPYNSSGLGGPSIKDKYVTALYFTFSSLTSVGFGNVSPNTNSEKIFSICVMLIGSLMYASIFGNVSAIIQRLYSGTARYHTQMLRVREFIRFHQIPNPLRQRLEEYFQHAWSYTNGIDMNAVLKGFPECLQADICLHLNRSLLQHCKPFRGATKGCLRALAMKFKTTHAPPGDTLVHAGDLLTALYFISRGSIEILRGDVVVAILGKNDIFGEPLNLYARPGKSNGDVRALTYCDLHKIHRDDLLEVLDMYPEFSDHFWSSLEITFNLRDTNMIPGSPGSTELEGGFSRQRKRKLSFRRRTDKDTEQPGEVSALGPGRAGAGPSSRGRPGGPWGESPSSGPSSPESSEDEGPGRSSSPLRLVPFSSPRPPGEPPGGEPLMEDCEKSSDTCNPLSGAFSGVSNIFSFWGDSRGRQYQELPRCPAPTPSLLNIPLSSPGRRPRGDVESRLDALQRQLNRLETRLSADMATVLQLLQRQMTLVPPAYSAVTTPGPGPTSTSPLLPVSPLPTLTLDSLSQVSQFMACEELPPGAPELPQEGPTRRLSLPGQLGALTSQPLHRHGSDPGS

Question: `CN(C)C(=O)c1cc2cc(Br)ccc2s1` was tested. Which “hERG current change (%, negative = inhibition) at 10uM” value did it give?
Answer: The value was -3.77%.

Question: Which “hERG current change (%, negative = inhibition) at 10uM” value does the source give for `CCOc1ccc(S(=O)(=O)NCCC(=O)NCC2(N3CCCCC3)CCCCC2)cc1` here?
Answer: Its value is -33.2%.

Question: `O=C(CSc1nc(Nc2ccccc2)nc(N2CCOCC2)n1)N1CCc2ccccc21` was tested. Which “hERG current change (%, negative = inhibition) at 10uM” value did it give?
Answer: The value was -1.62%.

Question: With `CCOc1ccc2[nH]c(=O)c(CN(Cc3ccccc3)C(=O)N3CCCC3)cc2c1` as the compound, how does the “hERG current change (%, negative = inhibition) at 10uM” value read?
Answer: The value was 9.28%.

Question: With `Cc1cc(C(=O)NN)c(C)o1` as the compound, how does the “hERG current change (%, negative = inhibition) at 10uM” value read?
Answer: The value was 10.3%.

Question: With `COc1ccc(S(=O)(=O)NNC(=O)c2csc(-n3nc(C)cc3C(F)(F)F)n2)cc1` as the compound, how does the “hERG current change (%, negative = inhibition) at 10uM” value read?
Answer: Its value is 19.9%.

Question: `CCOC(=O)CCc1c(C)nc(SCCN2CCCC2)c(C#N)c1C` was tested. Which “hERG current change (%, negative = inhibition) at 10uM” value did it give?
Answer: Its value is -63.9%.

Question: For `O=C(c1ccc(F)cc1)N1CCCC(c2ccccc2)C1` (centres unmarked), which “hERG current change (%, negative = inhibition) at 10uM” value is on record?
Answer: Its value is 15.8%.

Question: For `CCCCN(CC)Cc1c(C)[nH]c2ccccc2c1=O`, which “hERG current change (%, negative = inhibition) at 10uM” value is on record?
Answer: The value was -20.7%.

Question: Which “hERG current change (%, negative = inhibition) at 10uM” value does the source give for `Cc1cc(=O)n2c3ccccc3n(CC(O)CN3CCN(Cc4ccccc4)CC3)c2c1C#N` (centres unmarked) here?
Answer: The value was -62.8%.

Question: For `COc1ccc(C(=O)C2CN(C)CC2c2ccc(Cl)cc2)cc1` (centres unmarked), which “hERG current change (%, negative = inhibition) at 10uM” value is on record?
Answer: The value was -73.1%.

Question: How did the “hERG current change (%, negative = inhibition) at 10uM” value turn out when `O=C(NCCN1C(=O)S/C(=C\c2ccc(Cl)c(Cl)c2)C1=O)c1cnccn1` was run?
Answer: Its value is 1.98%.

Question: How did the “hERG current change (%, negative = inhibition) at 10uM” value turn out when `O=C(Nc1ccccn1)c1cc(-c2cccc(Cl)c2)nc2ccccc12` was run?
Answer: Its value is 13.3%.

Question: With `CC(C)Cc1ccc(CN2CCCC(NC(=O)CCN3CCCO3)C2)cc1` (centres unmarked) as the compound, how does the “hERG current change (%, negative = inhibition) at 10uM” value read?
Answer: The value was -43.4%.

Question: Which “hERG current change (%, negative = inhibition) at 10uM” value does the source give for `CCCCn1c(O)c(N=NC(=O)c2ccccc2NS(=O)(=O)c2cccs2)c2ccccc21` here?
Answer: The value was -2.54%.

Question: How did the “hERG current change (%, negative = inhibition) at 10uM” value turn out when `CC(=O)Nc1ccc(-c2csc(-c3cccnc3)n2)cc1` was run?
Answer: The value was 3.98%.

Question: Which “hERG current change (%, negative = inhibition) at 10uM” value does the source give for `Cc1ccc(C(=O)NC(=S)N2CCN(c3ccc([N+](=O)[O-])cc3)CC2)cc1` here?
Answer: The value was -15.6%.

Question: For `CCOc1ccccc1N1CCN(C(=O)CCCN2C(=O)c3cccc4cccc(c34)C2=O)CC1`, which “hERG current change (%, negative = inhibition) at 10uM” value is on record?
Answer: Its value is -8.72%.

Question: `Cc1ccccc1-c1cc(C(=O)NCc2cccs2)nn1CC1CC(c2cccc([N+](=O)[O-])c2)=NO1` (centres unmarked) was tested. Which “hERG current change (%, negative = inhibition) at 10uM” value did it give?
Answer: The value was 4.08%.

Question: How did the “hERG current change (%, negative = inhibition) at 10uM” value turn out when `Cc1ccc(C(=O)NC(=S)NNS(=O)(=O)c2ccc(C)cc2)cc1` was run?
Answer: Its value is 3.32%.

Question: `CCCCCCn1c(=O)c(F)cn(Cc2ccc(OC)c([N+](=O)[O-])c2)c1=O` was tested. Which “hERG current change (%, negative = inhibition) at 10uM” value did it give?
Answer: Its value is -40.3%.

Question: Which “hERG current change (%, negative = inhibition) at 10uM” value does the source give for `CC(O)CNCCCOc1ccccc1OCc1ccccc1.O=C(O)C(=O)O` (centres unmarked) here?
Answer: Its value is -36.7%.

Question: With `CC(=O)NNC(=O)CCn1c2c(c3ccccc31)CCCC2` as the compound, how does the “hERG current change (%, negative = inhibition) at 10uM” value read?
Answer: The value was 9.01%.

Question: With `O=C(Nc1ccc(N2CCOCC2)cc1)NC1CCCCC1` as the compound, how does the “hERG current change (%, negative = inhibition) at 10uM” value read?
Answer: The value was 6.25%.

Question: Which “hERG current change (%, negative = inhibition) at 10uM” value does the source give for `O=C(N/C(=C\c1ccc(Cl)cc1)C(=O)N1CCOCC1)c1ccco1` here?
Answer: Its value is -31.4%.

Question: Which “hERG current change (%, negative = inhibition) at 10uM” value does the source give for `CCOC(=O)N1CCN(Cc2nc3ccc([N+](=O)[O-])cc3c(=O)n2-c2cccc(OC)c2)CC1` here?
Answer: The value was -39.8%.

Question: How did the “hERG current change (%, negative = inhibition) at 10uM” value turn out when `COc1ccccc1C(CCNCc1ccccc1)c1ccc(OC(C)C)cc1` (centres unmarked) was run?
Answer: The value was -59.3%.

Question: For `Cc1cccc(N2CCc3c2nc2ccccc2c3N)c1.Cl`, which “hERG current change (%, negative = inhibition) at 10uM” value is on record?
Answer: Its value is -61.9%.

Question: For `CCOC(=O)CNC(=O)c1cnc(Nc2ccccc2OC)c2ccccc12`, which “hERG current change (%, negative = inhibition) at 10uM” value is on record?
Answer: The value was 5.33%.

Question: With `COc1ccc(OCC2NCCc3cc(OC)c(OC)cc32)cc1` (centres unmarked) as the compound, how does the “hERG current change (%, negative = inhibition) at 10uM” value read?
Answer: Its value is -8.93%.

Question: How did the “hERG current change (%, negative = inhibition) at 10uM” value turn out when `O=c1c2ccccc2nnn1CSc1nnc(-c2cccs2)n1Cc1ccccc1` was run?
Answer: The value was -62.6%.

Question: `CCOC(=O)c1sc2ncnc(NCC(c3cccs3)N(C)C)c2c1C` (centres unmarked) was tested. Which “hERG current change (%, negative = inhibition) at 10uM” value did it give?
Answer: Its value is 5.57%.

Question: Which “hERG current change (%, negative = inhibition) at 10uM” value does the source give for `O=C(NCC(=O)N1CCN(Cc2ccccc2)CC1)c1ccc(Cl)cc1` here?
Answer: The value was -27.9%.

Question: For `O=C(O)C(=O)O.O=[N+]([O-])c1cccc(CN2CCN(Cc3ccc(Br)cc3)CC2)c1`, which “hERG current change (%, negative = inhibition) at 10uM” value is on record?
Answer: Its value is -72.4%.

Question: How did the “hERG current change (%, negative = inhibition) at 10uM” value turn out when `O=C(COc1ccccc1[N+](=O)[O-])N1CCN(S(=O)(=O)c2ccccc2)CC1` was run?
Answer: Its value is -46.6%.

Question: With `O=C(CN1CCN(CC(=O)Nc2ccc3c(c2)OCO3)CC1)Nc1ccc(F)cc1` as the compound, how does the “hERG current change (%, negative = inhibition) at 10uM” value read?
Answer: The value was -73.4%.

Question: Which “hERG current change (%, negative = inhibition) at 10uM” value does the source give for `O=C(Cn1c(=O)c2sccc2n(Cc2ccc([N+](=O)[O-])cc2)c1=O)NCCc1ccccc1` here?
Answer: The value was -49%.

Question: With `CC1=NN(C(=O)Cc2ccc([N+](=O)[O-])cc2)C(O)(C(F)(F)C(F)(F)F)C1` (centres unmarked) as the compound, how does the “hERG current change (%, negative = inhibition) at 10uM” value read?
Answer: Its value is -12.4%.

Question: Which “hERG current change (%, negative = inhibition) at 10uM” value does the source give for `CN(C)S(=O)(=O)N1CCN(CC(O)COc2ccc(-c3ccccc3)cc2)CC1` (centres unmarked) here?
Answer: Its value is -27.3%.

Question: For `Brc1csc(C=Nc2ccc3c(c2)OCCOCCOCCOCCO3)c1`, which “hERG current change (%, negative = inhibition) at 10uM” value is on record?
Answer: The value was -73.5%.

Question: For `Fc1ccccc1-c1nc2c(s1)CCc1onc(-c3ccc(Br)cc3)c1-2`, which “hERG current change (%, negative = inhibition) at 10uM” value is on record?
Answer: The value was 11.4%.

Question: How did the “hERG current change (%, negative = inhibition) at 10uM” value turn out when `NS(=O)(=O)c1ccc(CCNc2nc(CN3CCCCC3)nc3sc4c(c23)CCC4)cc1` was run?
Answer: Its value is -72.9%.

Question: Which “hERG current change (%, negative = inhibition) at 10uM” value does the source give for `CCOc1ccc(NC(=O)CN(C)C(=O)C2CCN(C(=O)c3ccc(Cl)cc3)CC2)cc1OCC` here?
Answer: The value was -48.1%.

Question: How did the “hERG current change (%, negative = inhibition) at 10uM” value turn out when `CCOC(=O)C1(Cc2ccccc2)CCN(Cc2cnn(CC)c2)CC1` was run?
Answer: The value was -21.2%.

Question: Which “hERG current change (%, negative = inhibition) at 10uM” value does the source give for `Cc1ccccc1-n1ncc2c1CC(C)(C)CC2NC(=O)c1ccncc1` (centres unmarked) here?
Answer: The value was -47.4%.

Question: With `CN(C)CCCN(C(=O)c1ccc2c(c1)CCCC2)c1nc2ccc(Cl)cc2s1.Cl` as the compound, how does the “hERG current change (%, negative = inhibition) at 10uM” value read?
Answer: Its value is -43.8%.

Question: `Cc1cccc(C(=O)N(C)c2nnc(-c3ccncc3)s2)c1` was tested. Which “hERG current change (%, negative = inhibition) at 10uM” value did it give?
Answer: The value was 1.3%.

Question: How did the “hERG current change (%, negative = inhibition) at 10uM” value turn out when `Cc1cc(NC(=O)C(C)SCC(=O)OCC(=O)N(Cc2ccccc2)C(C)(C)C)no1` (centres unmarked) was run?
Answer: Its value is -35.4%.

Question: With `COc1cccc(CNC(=O)CCC2CCCN(C(=O)CCC(F)(F)F)C2)c1` (centres unmarked) as the compound, how does the “hERG current change (%, negative = inhibition) at 10uM” value read?
Answer: The value was -5.17%.

Question: How did the “hERG current change (%, negative = inhibition) at 10uM” value turn out when `COc1ccc(CNC(=O)C(C)n2nc(C)c3c(C)n(-c4ccc(C)cc4)nc3c2=O)cc1` (centres unmarked) was run?
Answer: Its value is -50.1%.

Question: Which “hERG current change (%, negative = inhibition) at 10uM” value does the source give for `COc1ccccc1NC(=O)COc1ccc(Br)cc1CNCCCN1CCOCC1.Cl` here?
Answer: Its value is -58.6%.

Question: Which “hERG current change (%, negative = inhibition) at 10uM” value does the source give for `COc1cc2c3nnc(-c4ccc(F)cc4)c-3cn(Cc3ccc(C)cc3)c2cc1OC` here?
Answer: Its value is 2.79%.

Question: With `COc1ccc(OCCn2c(C)c(/C=N/n3cnnc3)c3ccccc32)cc1` as the compound, how does the “hERG current change (%, negative = inhibition) at 10uM” value read?
Answer: Its value is -0.339%.

Question: For `OCC1(CCCc2ccccc2)CCN(C2CCSCC2)CC1`, which “hERG current change (%, negative = inhibition) at 10uM” value is on record?
Answer: The value was -80.5%.

Question: `CCCCCCc1nnc(N)s1` was tested. Which “hERG current change (%, negative = inhibition) at 10uM” value did it give?
Answer: The value was -0.995%.

Question: Which “hERG current change (%, negative = inhibition) at 10uM” value does the source give for `O=C(COC(=O)c1ccc(Cl)c(S(=O)(=O)N2CCCC2)c1)NCc1cccs1` here?
Answer: The value was -39.8%.
